From PubChem BioAssay AID504444 (National Center for Advancing Translational Sciences (NCATS), 2011)
Hit rate of the full screen: of about 360,000 compounds, about 7,500 (2.1%) were called active. About 20% were inconclusive and are not listed. Shown is part of a subset that was picked to be rich in actives. A call without a number means that no potency is given here. Values without a mark were called inactive. The call rests on the fitted dose curve; in most records, active means well fitted inhibition curve with a large enough effect; inconclusive means small, poorly fitted or top-dose-only effect, or effect the other way; inactive means flat fitted curve, though single readings scatter.

Assay: Nrf2 qHTS screen for inhibitors; further: nearly all actives have a fitted effect of over 60% in size
Conditions: A549 ARE-Fluc reporter, luciferase luminescence, 18-24 h; series mostly up to 46 µM
From the text: NIH Molecular Libraries Probe Production Network [MLPCN]
NIH Chemical Genomics Center [NCGC]
Assay Provider: Shyam Biswal, Johns Hopkins University
Nrf2 is a transcription factor that maintains cellular redox homoestasis and protects cells from xenobiotics. Nrf2 binds to the antioxidant response element (ARE) to induce gene expression of a broad spectrum of genes that encode for antioxidants. […] Finding a small molecule that act as an inhibitor of Nrf2 function would represent a novel therapeutic target that could lead to improvement in survival of patients undergoing chemo- and/or radio- therapy.
This is the Nrf2 activity measured in the luminescent read.
1. Shibata, T., et al., Genetic Alteration of Keap1 Confers Constitutive Nrf2 Activation and Resistance to Chemotherapy in Gallbladder Cancer. Gastroenterology, 2008.
2. Sjoblom, T., et al., The consensus coding sequences of human breast and colorectal cancers. Science, 2006. 314(5797): p. 268-74.
NCGC Assay Protocol Summary:
A concentration-response assay was performed with A549 ARE_Fluc cells which are suspended in 5% FBS OPTI-MEM. Five uL were dispensed into 1536-well white TC-treated plate using the Kalypsys dispenser to achieve a density of 5000 cells/well in all columns except column 1. The plate is incubated at 37deg C at 5% CO2 for 2 hours before 23 nL of compounds are added with the Kalypsys pin tool equipped with a 1,536-pin array containing 10-nL slotted pins (FP1S10, 0.457-mm diameter, 50.8 mm long; V&P Scientific). The control compounds Budesonide and Staurosporine are both added at a concentration of 2mM and Budesonide is also added as a 1:10 titration, starting at 200uM, to achieve dose-response. After an 18-24 hour incubation at 37deg C at 5% CO2, 5ul of medium is added to column 1. Afterwards 1ul of 5x of CellTiter-Fluor (Promega) is added to every well. The plate is then incubated at 37deg C at 5% CO2 for 30 minutes before they are read on the ViewLux (Perkin Elmer) for a fluorescent read Ex=405(10)/Em=525(10) for a 3 second exposure, 2x binning, and high gain. Then 3 uL of 3x BugLite is dispensed into all wells and the plate is incubated at ambient room temperature for 15 minutes. Afterwards another ViewLux read is performed using the clear filter to get a luminescent read with the settings of 40 second exposure, 2x binning, and high gain. Cytotoxicity is assessed through the first fluorescent read and then biochemical activity against Nrf2 is measured in the luminescent read.
Potency means the concentration at half of the fitted maximal effect.

Row | Compound | Potency | activity change, negative = inhibition
1 | Cc1ccc(-c2nn(C(C)(C)C)c3ncnc(N)c23)cc1 | 18.4 µM (active) | –
2 | O=C(O)c1ccccc1C(=O)Nc1nc(-c2ccccc2)cs1 | inactive | –
3 | CCc1nnc(NC(=O)C2CCCN2S(=O)(=O)c2ccccc2)s1 (stereo not drawn) | inactive | –
4 | CN(C)CCNC(=O)c1ccc(Cl)c2cc3ccccc3nc12 | 18.4 µM (active) | –
5 | COc1ccc(N2CCN(S(=O)(=O)c3ccc4c(c3)CC(=O)N4)CC2)cc1 | inactive | –
6 | O=C(C(c1ccccc1)c1ccccc1)N1CCN(CC(O)COc2ccccc2)CC1 (stereo not drawn) | inactive | –
7 | COc1cccc(OC2=NS(=O)(=O)c3ccccc32)c1 | inactive | –
8 | Cc1oc2c(F)c(F)c(F)c(F)c2c1S(=O)(=O)Nc1cccc(C(F)(F)F)c1 | 8.2 µM (active) | –
9 | Cc1ccc(NC(=O)COC(=O)C2CC2)cc1S(=O)(=O)N1CCOCC1 | inactive | –
10 | Cc1ccc(NC(=O)NC(C)c2c(-n3cccc3)sc(C)c2C)c(C)c1 (stereo not drawn) | 18.4 µM (active) | –
11 | O=S(=O)(c1ccc(Br)cc1)c1nc(-c2ccccc2)oc1NCc1cccnc1 | 20.6 µM (active) | –
12 | O=C(NCc1cccs1)C1CCN(S(=O)(=O)c2ccc3c(c2)OCCO3)CC1 | inactive | –
13 | c1ccc(-c2nc(NCc3ccco3)c3ccccc3n2)cc1 | inactive | –
14 | CCc1nn(CC(=O)N2CCN(c3cc(C)ccc3C)CC2)c(=O)c2cc3occc3n12 | inactive | –
15 | O=S(=O)(c1ccc2c(c1)OCCO2)N1CCN(S(=O)(=O)c2cc(F)ccc2F)CC1 | inactive | –
16 | COc1cccc(/C=N\NC(=O)C2=NNC(=O)C2C)c1O (stereo not drawn) | inactive | –
17 | O=c1[nH]c(N2CCN(Cc3ccc4c(c3)OCO4)CC2)nc2c1CCCC2 | inactive | –
18 | O=C(Nc1ccc(S(=O)(=O)N2CCCCCC2)cc1)c1c(F)cccc1F | inactive | –
19 | CN1C(=O)C(CC(=O)Nc2ccccc2)S/C1=N/c1nccs1 (stereo not drawn) | inactive | –
20 | CN1CCOC1c1ccc(C2OCCN2C)cc1 (stereo not drawn) | inactive | –
21 | CC(C)(CNC(=O)Cc1ccc(Cl)cc1Cl)N1CCOCC1 | inactive | –
22 | COc1ccc(-c2nc(CN3CCC(C(=O)NCCN(CC(C)C)CC(C)C)CC3)c(C)o2)cc1OC | inactive | –
23 | CC1CCN(C(=O)c2cc3nc(C4CC4)cc(C(F)(F)F)n3n2)CC1 | 18.4 µM (active) | –
24 | O=C(c1ccc(Cl)c(S(=O)(=O)N2CCCCC2)c1)N1CCCCCC1 | inactive | –
25 | CC(C)c1ccc(C2CC(=O)N3CN(C4CCCCC4)CSC3=C2C#N)cc1 (stereo not drawn) | inactive | –

Row | Compound | Potency | activity change, negative = inhibition
26 | O=C(Nc1ccncc1)Nc1ccc(F)cc1 | inactive | –
27 | CN(C)c1ccc(/C=N\S(=O)(=O)c2ccccc2)cc1 | inactive | –
28 | COc1cccc(-c2nc(CS(=O)(=O)CC(=O)NCCc3ccc(OC)c(OC)c3)c(C)o2)c1 | inactive | –
29 | Cc1cccc(NC(=O)c2nnn(CC(=O)Nc3ccc(C(C)C)cc3)c2N)c1C | inactive | –
30 | Cn1c(=O)[nH]c(=O)c2c1nc(NCCc1ccccc1)n2Cc1ccc(F)cc1 | inactive | –
31 | C=CCC[C@@H](Cc1ccc(F)cc1)C(=O)O[C@H](CNC(=O)[C@H](CC=C)CC(=O)N(CCO)Cc1ccccc1)c1ccccc1 | 18.4 µM (active) | –
32 | CCOC(=O)/C(=N\Nc1ccccc1[N+](=O)[O-])c1csc(Nc2ccccc2)n1 | 20.6 µM (active) | –
33 | O=C(N[C@@H]1C/C=C\C[C@@H](CC(=O)N(CCO)Cc2ccccc2)C(=O)N[C@H](Cc2ccccc2)COC1=O)OCC1c2ccccc2-c2ccccc21 | inactive | –
34 | O=C(CSc1nc2ccccc2c(=O)n1CCCO)N1CCc2ccccc21 | inactive | –
35 | COC(=O)c1ccc(NCc2cc(O)ccc2O)cc1 | inactive | –
36 | CCC1(C)Cc2c(sc3[nH]c(=S)n(Cc4ccccc4)c(=O)c23)CO1 (stereo not drawn) | 16.4 µM (active) | –
37 | CCCn1c(NCc2ccc(N(CC)CC)cc2)nc2ccccc21 | inactive | –
38 | O=C(c1cc(COc2ccc(F)c(F)c2)on1)N1CCOCC1 | inactive | –
39 | COc1cccc(/C=N/Nc2cc(C)nc(-c3ccccc3O)n2)c1O | 14.6 µM (active) | –
40 | CCc1cc2c(-c3ccccc3)cc(=O)oc2c2c1OCN(Cc1ccc(C)cc1)C2 | inactive | –
41 | Cc1ccc(-c2nc3ccccn3c2Nc2ccc(F)cc2)o1 | inactive | –
42 | O=[N+]([O-])c1cc(S(=O)(=O)Nc2cccc(Cl)c2)ccc1N=Nc1c(O)[nH]c2ccccc12 | 20.6 µM (active) | –
43 | C=CCn1c(SCc2cccc(F)c2)nc2cc(C(=O)N3CCC(C(N)=O)CC3)ccc2c1=O | inactive | –
44 | Cn1c(=O)c2c(nc(SCC(=O)Nc3ccc(F)cc3)n2Cc2ccc(Cl)cc2)n(C)c1=O | inactive | –
45 | CC(=O)OC1CCC2C3CCC4=C(CC(F)C(=O)C4)C3CCC12C (stereo not drawn) | inactive | –
46 | CCN(CC)c1cc(NC2CCCCC2)c2c3c(onc13)-c1ccccc1C2=O | inactive | –
47 | CC1(C)CC(N2CCN(C(c3ccccc3)c3ccccc3)CC2)=CC(=[N+]2CCCCC2)C1 | 7.31 µM (active) | –
48 | COc1ccc(S(=O)(=O)N2CCCCCC2)cc1NC(=O)Cc1ccc(OC)c(OC)c1 | inactive | –
49 | CCCCCCSc1ccc(-c2nc3ccc(Cl)cn3c2NCc2ccccc2)cc1 | inactive | –
50 | COc1cccc(CNS(=O)(=O)c2ccc3c(c2)CC(C)N3C(C)=O)c1 (stereo not drawn) | inactive | –

Row | Compound | Potency | activity change, negative = inhibition
51 | O=[S+]([O-])(c1ccc(OC(F)(F)F)cc1)N1CCN([S+](=O)([O-])c2ccc3c(c2)OCCO3)CC1 | inactive | –
52 | O=C(N/N=C/c1ccc(OC(=O)c2ccccc2Cl)cc1)c1ccc(O)cc1 | inactive | –
53 | COc1cccc(CNC(=O)C2CCC(CNS(=O)(=O)c3cccs3)CC2)c1 (stereo not drawn) | inactive | –
54 | COc1ccc(CCNC(=O)c2cnc3sc(N4CCCCCC4)nn3c2=O)cc1OC | inactive | –
55 | CC1Cc2ccccc2N1S(=O)(=O)c1cccc(C(=O)NCC(c2ccco2)N2CCCC2)c1 (stereo not drawn) | inactive | –
56 | Cc1nn(CC(=O)O)c(=O)c2cc3cc(F)ccc3n12 | inactive | –
57 | Cc1cc(=O)[nH]c(SCc2cccc(F)c2)n1 | inactive | –
58 | CCCCCn1c(CCNC(=O)c2ccc(F)cc2)nc2ccccc21 | – | 6.85% [at 9.27 µM]
59 | O=C(NCCCN1CCOCC1)c1cn(-c2ccccc2)nc1-c1ccc(F)cc1 | inactive | –
60 | COCCOC(=O)c1[nH]c2c(c1C)C(=O)CC(c1ccc(OC)cc1)C2 (stereo not drawn) | inactive | –
61 | O=C(c1ccc2c(c1)OCCO2)C1CCN(S(=O)(=O)c2cccc(F)c2)CC1 | 14.6 µM (active) | –
62 | COc1ccc(N2C(=O)CS(=O)(=O)C23C(=O)N(Cc2ccc(C)cc2)c2ccccc23)cc1Cl (stereo not drawn) | inactive | –
63 | CCN(CC)CCCC(C)n1c2nc(=O)[nH]c(=O)c-2nc2cc(Cl)ccc21 (stereo not drawn) | 20.6 µM (active) | –
64 | COc1cc(C(=O)OCC(=O)NC23CC4CC(CC(C4)C2)C3)cc(OC)c1OC | inactive | –
65 | CCC1([N+](=O)[O-])COC(c2ccc(C)cc2)OC1 (stereo not drawn) | inactive | –
66 | CCN(Cc1ccccc1)C(=O)c1cn(-c2cccc(OC)c2)c(=O)c2ccccc12 | inactive | –
67 | CCN(CC)C(=O)[C@H]1C[C@H](CC(=O)NCC23CC4CC(CC(C4)C2)C3)C(=O)N2CCc3c([nH]c4cc(CCC(=O)N(C)C)ccc34)[C@]12C | inactive | –
68 | O=C(O)/C=C\C(=O)Nc1ccc(OCc2ccccc2)cc1 | inactive | –
69 | CN(C)CCCN(C(=O)c1ccc(S(=O)(=O)N2CCCCCC2)cc1)c1nc2ccc(Br)cc2s1 | 25.9 µM (active) | –
70 | COc1ccc(CN2C(=O)C(NC(=O)c3cccc(C)c3)(C(F)(F)F)N=C2c2ccccc2)cc1 (stereo not drawn) | inactive | –
71 | CCCN(CC(=O)Nc1ccccc1C)C(=O)c1ccc2[nH]c3c(c2c1)CC(C)CC3 (stereo not drawn) | 20.6 µM (active) | –
72 | O=C(NCCS(=O)(=O)NCc1ccc(F)cc1)c1ccccc1 | inactive | –
73 | Cc1cccc(C(C)C)c1NC(=O)C(NS(=O)(=O)c1cccc2nsnc12)c1ccccc1 (stereo not drawn) | inactive | –
74 | Cc1ccc(S(=O)(=O)c2nc(-c3cccs3)oc2NCc2cccnc2)cc1 | inactive | –
75 | O=C(NCCC1=CCCCC1)c1ccc2c(c1)N(Cc1ccccc1F)C(=O)c1ccccc1S2(=O)=O | inactive | –

Row | Compound | Potency | activity change, negative = inhibition
76 | Cc1ccc(Cn2cc(CCC(=O)NCc3ccc(OC(C)C)cc3)c3ccccc32)cc1 | inactive | –
77 | Cc1ccc(S(=O)(=O)/N=C(\N)c2ccc(F)cc2)cc1 | inactive | –
78 | CCOc1ccc(NC(=O)c2c(NC(=O)Cc3ccccc3)sc3c2CCCCC3)cc1 | inactive | –
79 | CC[C@]12c3[nH]c4ccc(Cl)cc4c3CCN1C(=O)[C@@H](CC(=O)NCCCOC)C[C@@H]2C(=O)N1CCN(C(=O)c2ccco2)CC1 | inactive | –
80 | FC(F)(F)c1cc(Nc2nc3ccccc3c3nncn23)ccc1Cl | inactive | –
81 | Cc1ccccc1C(=O)O | inactive | –
82 | COc1ccc(C(CNC(=O)c2cccc(S(=O)(=O)Nc3ccccc3Cl)c2)N2CCOCC2)cc1 (stereo not drawn) | 18.4 µM (active) | –
83 | CCNC(=O)N1c2ccccc2Sc2ccccc21 | inactive | –
84 | O=C(NCc1ccccc1)c1cccc(NC(=O)N2CCSc3ncccc32)c1 | inactive | –
85 | COc1cccc(NC(=O)c2ccc(S(=O)(=O)N(C)C)cc2)c1 | inactive | –
86 | CCOC(=O)C1=CN(Cc2ccc(Br)cc2)S(=O)(=O)N(C)C1C (stereo not drawn) | inactive | –
87 | CCn1cc2nc(SCc3cccc(F)c3)n(CCc3ccccc3)c(=O)c2n1 | 23.1 µM (active) | –
88 | Cc1ccc(C)c(N2CCN(CCCNC(=O)Nc3ccc(Cl)cc3)CC2)c1 | inactive | –
89 | Cc1nc(SCC(=O)NC2CCCCC2C)c(C#N)c(C)c1C (stereo not drawn) | inactive | –
90 | C=CC(COCc1ccccc1)N(CC(=O)OC)S(=O)(=O)c1cc(Br)ccc1OC (stereo not drawn) | inactive | –
91 | CCn1c2ccccc2c2cc(CN3CCN(Cc4cccc(Cl)c4)CC3)ccc21 | inactive | –
92 | CN(C)S(=O)(=O)c1ccc(NC(=O)N2CCOCC2)cc1 | inactive | –
93 | CN(CCc1ccccc1)C(=O)c1cccc(NC(=O)Cc2cccc(NC(=O)C3CCCN(C(=O)CCc4ccccc4)C3)c2)c1 (stereo not drawn) | 23.1 µM (active) | –
94 | O=C(CSc1nc2ccccc2[nH]1)Nc1nc(-c2ccccc2)c(-c2ccccc2)o1 | inactive | –
95 | COc1cccc(-c2nnc3n(CCc4ccccc4)c(=O)c4ccccc4n23)c1O | inactive | –
96 | CSCCC(NC(=O)c1ccccc1)C(=O)N1CCN(Cc2ccc(Cl)cc2)CC1 (stereo not drawn) | inactive | –
97 | CC1CC(C)CN(CC(=O)N2c3ccccc3CCc3ccccc32)C1 (stereo not drawn) | inactive | –
98 | COC(=O)c1c(NC(=O)C2CC(C)=C(C)CC2C(=O)O)sc2c1CCCCC2 (stereo not drawn) | inactive | –
